From PubChem BioAssay come the findings set out here.

Activity calls are given as the source filed them. Unless noted, no rule for the calls is given here.

Test [1] deals with XIP peptide (Xip251-270) binding. In words: small-molecule binders of XIP peptide, primary screen, biochemical, small-molecule microarray, fluorescence 635/667 nm, 0.1 µg/mL protein (AID 1182). The settings on record: fluorescent protein binding, 635 nm, higher = more signal, called active from +8 up or from −8 down.
For another test, the system named is XIP peptide (Xip251-270). In words: small-molecule binders of XIP peptide, primary screen, biochemical, small-molecule microarray, fluorescence 635/667 nm, 0.5 µg/mL protein (AID 1183). The settings on record: small-molecule microarray binding, fluorescence 635 nm; higher = more signal.
Test [2] in a line: Plasmodium falciparum growth inhibition, primary screen, strain 3D7, DAPI fluorescence, 100 nL (AID 1184).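 Also: parasites grown inside human red blood cells in medium with human serum.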 Conditions: P. falciparum 3D7 growth, 3 d, higher = more signal.
Test [3] deals with Homeobox protein Hox-A13 (Mus musculus) (UniProt Q62424). The test is described as follows: inhibitors of HoxA13-DNA binding, primary screen, biochemical, fluorescence polarization, labeled oligonucleotide (AID 1185). The settings on record: 15 min, higher = more signal, called active from +8 up or from −8 down. On the technique in general: Polarisation of emitted light reports the rotation of a fluorescent probe.

The nature of test [4]: inhibitors of hydroxyurea-induced Chk1 phosphorylation, primary screen, imaging, HeLa, phospho-Chk1 antibody, percent positive cells (AID 1186). The settings on record: hydroxyurea-induced phospho-Chk1 immunofluorescence imaging, higher = more signal.
The nature of test [5]: inhibitors of hydroxyurea-induced Chk1 phosphorylation, primary screen, imaging, HeLa, phospho-Chk1 nuclear intensity (AID 1187). The settings on record: hydroxyurea-induced phospho-Chk1 immunofluorescence imaging, higher = more signal.

Homeobox protein Hox-A13 (Mus musculus), sequence (Q62424 whole entry, looked up): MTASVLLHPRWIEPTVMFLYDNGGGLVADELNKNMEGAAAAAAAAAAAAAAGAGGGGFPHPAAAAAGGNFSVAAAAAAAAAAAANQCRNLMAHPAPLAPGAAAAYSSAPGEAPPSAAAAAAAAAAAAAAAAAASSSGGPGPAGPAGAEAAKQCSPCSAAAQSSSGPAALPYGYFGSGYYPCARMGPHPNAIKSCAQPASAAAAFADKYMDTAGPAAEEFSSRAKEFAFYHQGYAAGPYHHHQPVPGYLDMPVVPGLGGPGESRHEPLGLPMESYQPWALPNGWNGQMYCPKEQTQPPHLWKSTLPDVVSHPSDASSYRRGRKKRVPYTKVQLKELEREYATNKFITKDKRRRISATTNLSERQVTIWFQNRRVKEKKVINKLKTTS

On to `CC1=C[C@@]2(CO)C(=O)[C@]3(CO3)[C@@H]1[C@H]1[C@]2(C)C=C(CO)C(=O)[C@]12CO2`, for which the composite z-score is 0.188 (inactive) in test [1] and 0.454 in the test with XIP peptide (Xip251-270). Besides, the z-score in test [2] is -1.27; in test [3] it was -4.58 (inactive); in test [4], -0.441 (inactive); in test [5] it was -0.35 (inactive).
Turning to `CN(C)CCCNC(=O)[C@@]1(c2ccc([N+](=O)[O-])cc2)CC(=O)N(CC23CC4CC(CC(C4)C2)C3)[C@@H]1c1ccc(CO)cc1I`, the composite z-score is 0.166 (inactive) in test [1] and 0.86 with XIP peptide (Xip251-270). Moreover, the z-score was -2.16 in test [2], 8.34 (active) in test [3], -0.449 (inactive) in test [4] and -0.766 (inactive) in test [5].
In the case of `COC1OC[C@]2(C)[C@H]3C4=C(CN2C(=O)OC(C)(C)C)[C@H](C)C(CO)C(CO)C4CC[C@@H]13` (stereo partly specified), the figures for the composite z-score (in test [1]; in the test on XIP peptide (Xip251-270)) were 1.48 (inactive) and 0.745, respectively. Also, the z-score in test [2] was -0.892; in test [3], -4.97 (inactive); in test [4], 0.495 (inactive); in test [5] it was -0.0531 (inactive).
As for `C=CCOC(=O)[C@H]1[C@@H]2C(=O)O[C@@H](c3ccccc3)[C@@H](c3ccccc3)N2[C@@H](c2ccc(OCCOC(=O)[C@@H]3C[C@@H]4C(=O)N5CCC[C@H]5C(=O)N4[C@@H]3c3ccc(O)cc3)cc2)[C@]12C(=O)Nc1ccc(I)cc12`, the values for the composite z-score (in test [1]; in the test with XIP peptide (Xip251-270)) were 0.773 (inactive) and 0.787, respectively. For the same molecule, the z-score was -1.64 in test [2], 2.54 (inactive) in test [3], 0.651 (inactive) in test [4] and 0.571 (inactive) in test [5].
As for `C=CCC(OC(C)=O)[C@@H]1[C@@H](N(Cc2ccc(-c3ccccc3)cc2)C(=O)Cc2ccc(F)cc2)c2cc(OCCCO)ccc2N1C(=O)Cc1ccc(OC)cc1` (stereo partly specified), the composite z-score was 0.0187 (inactive) in test [1] and -0.308 in the test with XIP peptide (Xip251-270). In addition, the z-score in test [2] was -0.939; in test [3] it was -2.3 (inactive); in test [4], -0.245 (inactive); in test [5], -0.23 (inactive).
For the molecule `COc1ccc(CN(C2=CC[C@@]3(C(N)=O)C(=O)C(Cl)=C(Cl)C(=O)[C@@]3(C#N)C2)S(=O)(=O)c2ccc(Br)cc2)cc1`, the composite z-score in test [1] was 0.68 (inactive); in the test with XIP peptide (Xip251-270) it was 0.923. Further, the z-score in test [2] is 0.435; in test [3], -6.44 (inactive); in test [4], -0.207 (inactive); in test [5], -0.179 (inactive).
On to `CC(C)(C)OC(=O)CC[C@@]1(C(=O)NCc2ccccc2)N=C(c2ccc(OCCCO)cc2)O[C@@H]1c1ccccc1N=[N+]=[N-]`, for which the composite z-score in test [1] was -0.208 (inactive); in the test on XIP peptide (Xip251-270), 0.759. The z-score in test [2] is -2.1; in test [3], -1.44 (inactive); in test [4] it was -0.347 (inactive); in test [5], 0.14 (inactive).
As to `[N-]=[N+]=Nc1ccccc1C[C@]1(C(=O)N2CCOCC2)N=C(c2ccc(OCCCO)cc2)O[C@H]1c1ccccc1`, the results for the composite z-score (in test [1]; with XIP peptide (Xip251-270)) were 0.511 (inactive) and 0.748, respectively. The z-score in test [2] is -2.03; in test [3], -5.32 (inactive); in test [4] it was -0.47 (inactive); in test [5] it was -0.106 (inactive).
As to `CCCC[C@@H]1C[C@H]1[C@@H](NC(=O)Cc1ccccc1)c1ccc(-c2ccccc2)cc1`, the composite z-score in test [1] is 0.33 (inactive); in the test on XIP peptide (Xip251-270), -0.135. Moreover, the z-score in test [2] is -0.456; in test [3] it was -0.559 (inactive); in test [4], -0.584 (inactive); in test [5] it was -0.541 (inactive).
As to `CC(C)OC(=O)C=C1C[C@@H](c2ccc(C(F)(F)F)cc2)O[C@@H](c2ccc(C(F)(F)F)cc2)O1`, the composite z-score in test [1] was 0.416 (inactive); in the test with XIP peptide (Xip251-270), 0.567. The z-score in test [2] is -0.266; in test [3], -3.22 (inactive); in test [4], -0.272 (inactive); in test [5], 0.0075 (inactive).
As for `COC(=O)[C@@]1(Cc2ccccc2)[C@H]2c3cc(C(=O)N(C)C)n(Cc4c(CO)[nH]cc(C)c4=O)c3C[C@H]2CN1C(=O)c1ccccc1`, the composite z-score was 0.278 (inactive) in test [1] and 0.3 with XIP peptide (Xip251-270). The z-score in test [2] is -1.16; in test [3], -5.3 (inactive); in test [4] it was -0.0454 (inactive); in test [5], 0.0707 (inactive).
On to `NC(=O)N1C(=O)C2C(C1=O)C1C=C(CCCO)C2C(c2cccs2)N1Cc1cccc(OC(F)(F)F)c1` (stereo unspecified), for which the figures for the composite z-score (in test [1]; with XIP peptide (Xip251-270)) were 1.07 (inactive) and 0.577, respectively. The z-score in test [2] was 0.379; in test [3], -6.01 (inactive); in test [4], -0.356 (inactive); in test [5], -0.334 (inactive).
In the case of `CCOC(=O)C1=C[C@@H](c2ccccc2)N(S(=O)(=O)c2ccc(C)cc2)[C@H]1c1ccccc1Cl`, the composite z-score in test [1] was 0.566 (inactive); with XIP peptide (Xip251-270), 0.307. Moreover, the z-score in test [2] was -2.02; in test [3], 0.552 (inactive); in test [4], -0.339 (inactive); in test [5], -0.865 (inactive).
With `C[N+](C)(C)CCCCCCNC(=O)[C@H]1C[C@H]2C(=O)NCC(=O)N2[C@H]1c1ccc(O)cc1`, the values for the composite z-score (in test [1]; in the test on XIP peptide (Xip251-270)) were 0.537 (inactive) and 0.815, respectively. Further, the z-score in test [2] was 0.089; in test [3], -2.39 (inactive); in test [4] it was -0.458 (inactive); in test [5], -0.132 (inactive).
For `O=C1C2C=CC(C(O)c3ccccc3)N(Nc3ccccc3F)C2C(=O)N1c1ccccc1` (stereo unspecified), the composite z-score was 1.07 (inactive) in test [1] and 0.726 in the test on XIP peptide (Xip251-270). Besides, the z-score in test [2] was 0.199; in test [3], -3.79 (inactive); in test [4], 0.237 (inactive); in test [5], 0.0511 (inactive).
Regarding `COc1cccc(/C=C/C=O)c1`, the composite z-score in test [1] was 0.421 (inactive); in the test on XIP peptide (Xip251-270), -0.453. For the same molecule, the z-score is 1.1 in test [2], -0.396 (inactive) in test [3], 0.36 (inactive) in test [4] and 0.769 (inactive) in test [5].
